Sampled rows, rich in hits. Any-hit rate of the full collection: about 0.78%.
PINK1 expr mod = PINK1 expression modulation; AID 624263; PINK1 immunofluorescence, high-content cytometry, 24 h; Potency, µM (doses to about 76.6 µM), for inactives: at the highest dose activation (PINK1 increase), usual class: activators; 410,000 compounds, 0.2% hits; active = well fitted activation curve with a large enough effect; inconclusive = small, poorly fitted or top-dose-only effect; cell line not stated here; also: potency is read from the fitted curve at half-maximal effect; % of control where 0% means no effect; nearly all actives have a fitted effect of over 65% in size
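Compound titrations (5 concentrations, 24 h) on a stable cell line; DMSO and CCCP controls. Endpoint: fixed-cell PINK1 immunofluorescence with mitochondrial, cell and nuclear markers, scanned by microplate cytometer.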
GLS inhibitor = glutaminase GLS (human) inhibition; GLS enzymatic activity, qHTS titration; O94925; Potency, µM (doses to about 45.5 µM), inactives show at the highest dose activity change, negative = inhibition, actives largely listed as inhibitors; 410,000 compounds, 0.21% hits; also: potency is read from the fitted curve at half-maximal effect; % is scaled to controls: 0 for no effect and ±100 for the full control effect
Target sequence (O94925 whole entry, looked up): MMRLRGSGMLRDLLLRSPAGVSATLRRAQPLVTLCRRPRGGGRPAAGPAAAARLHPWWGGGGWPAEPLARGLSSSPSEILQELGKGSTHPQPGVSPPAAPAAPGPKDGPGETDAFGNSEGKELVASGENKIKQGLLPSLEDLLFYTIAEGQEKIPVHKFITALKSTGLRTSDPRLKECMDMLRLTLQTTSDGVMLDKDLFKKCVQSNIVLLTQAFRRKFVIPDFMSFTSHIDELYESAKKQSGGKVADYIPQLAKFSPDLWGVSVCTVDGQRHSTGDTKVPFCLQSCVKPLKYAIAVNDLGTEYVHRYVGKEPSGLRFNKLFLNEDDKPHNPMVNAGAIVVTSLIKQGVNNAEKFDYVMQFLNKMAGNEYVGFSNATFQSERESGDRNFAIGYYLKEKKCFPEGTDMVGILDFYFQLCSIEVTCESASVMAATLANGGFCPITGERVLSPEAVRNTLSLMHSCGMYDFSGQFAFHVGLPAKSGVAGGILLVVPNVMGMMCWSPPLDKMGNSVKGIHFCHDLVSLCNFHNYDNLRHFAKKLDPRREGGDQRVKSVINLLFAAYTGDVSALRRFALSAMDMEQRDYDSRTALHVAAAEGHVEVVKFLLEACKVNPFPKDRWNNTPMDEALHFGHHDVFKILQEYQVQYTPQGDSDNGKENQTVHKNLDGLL
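Assay buffer: 45 mM KH2PO4 pH 8.2, 0.02% Tween-20. hKGA acts on L-glutamine (1 mM solution added); product glutamate is reported by an oxidase/peroxidase Amplex Red coupling, with fluorescence taken at baseline and 30 min.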
CCT modulator = modulators of cytosolic chaperonin (CCT/TRiC) activity; 360,000 compounds, 0.3% hits; purified chaperonin ATPase assay, HTRF ADP detection, 30 min; activity change, % (concentration not given with the values), hits read low; AID 651819; in the data active = activity change below about -30%; also: % is scaled to controls: 0 for no effect and ±100 for the full control effect
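Enzyme 40 or 20 nM (batch-dependent) in Tris pH 7.4/KCl/MgCl2/DTT; cpd 76 uM single point; ATP 10 uM; 30 min 37 °C; Transcreener ADP HTRF detection, 30 min RT; ratio 665/615.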
PGK inhibitor = inhibitors of T. brucei phosphoglycerate kinase; P07378; PGK/GAPDH coupled, Kinase-Glo luminescence, 60 min; Potency, µM (highest dose often 57.5 µM), without a hit: top-dose activity change, negative = inhibition, most hits filed as inhibitors; 380,000 compounds, 0.043% hits; also: potency is read from the fitted curve at half-maximal effect; % is scaled to controls: 0 for no effect and ±100 for the full control effect; nearly all actives have a fitted effect of over 60% in size
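Recombinant glycosomal PGK reaction used 1,3-bisphosphoglycerate generated in-well by GAPDH (100nM final) in 100mM TEA pH 7.6, 5mM MgCl2, 0.01% Tween-20. After 60 minutes at room temperature, ATP was read by Kinase-Glo Plus luminescence end-point.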
PI4K2A block = blocks human PI4K2A kinase activity; purified PI4K2A, ADP-Glo luminescence, 1 h; hits give low values; Q9BTU6; activity change, negative = inhibition, % at 76.9 µM; 420,000 compounds, 0.13% hits; in the data active = activity change below about -50%; inconclusive = mostly about -30% to -49%;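 also: -100% = wells without enzyme as full effect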
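Compounds are screened against recombinant PI4K2A using PI as substrate and ATP, the latter dispensed at 300 microM. Reactions run one hour at ambient temperature before ADP-Glo detection; full inhibition defined by wells lacking enzyme.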
* = called active by the depositor; i = inactive; ? = inconclusive; · = not tested or not shown; ! = a repeat was not active; [ ] = dose if it differs, or a comment. Unless noted, calls follow the shape of the dose curve; as a rule, active = well fitted curve in the direction sought with a large enough effect; inconclusive = small, poorly fitted or top-dose-only effect, or another doubt; inactive = no such curve, though single readings can be large; an effect the other way counts as inactive or inconclusive.

SMILES	PINK1 expr mod	GLS inhibitor	CCT modulator	PGK inhibitor	PI4K2A block
O=C(NCCCNC(=O)c1c(F)cccc1F)c1c(F)cccc1F	1%	-9%	-78*	-1%	-1
CCN(CC)CCN	·	·	·	·	0
CCC1(C2CCN(C(=O)c3coc4c3C(=O)CCC4)CC2)NC(=O)N(CCc2scnc2C)C1=O (centres undefined)	1%	·	·	·	·
Brc1ccc(C2=Nc3cccc4cccc(c34)N2)o1	0%	15%	-44*	-9%	-10
c1ccc(-c2nc3ccccn3c2NC2CCCC2)nc1	-1%	-15%	-1	4%	-1
O=C(NCCOC(=O)c1ccc(C(=O)OCCNC(=O)c2cccnc2)s1)c1cccnc1	13%[38.3 µM]	-6%	-56*	i	-4
Cc1ccc(-n2nc(-c3ccco3)cc2C(=O)O)cc1	0%	11µM*	0	-20%	2
COc1ccc(-c2cccc(C(=O)Nc3cccc(C(=O)O)c3)c2)cc1	4%	15%	-79*	-3%	5
Cc1ccc(-c2cc(C(=O)Nc3c(C)n(C)n(-c4ccccc4)c3=O)no2)cc1	0%	-5%	1	-8%	-1
O=c1c2ccccc2sn1-c1ccccc1F	0%	7.9µM*	-2	4%	-17
N/C(=N\OC(=O)c1ccccc1)c1ccn[nH]1	1%	4%	-31*	i	-15
C=NC(C(=O)NC1C(=O)N2C1SC(C)(C)C2C(=O)O)c1ccccc1 (centres undefined)	·	28µM*	·	·	·
COc1ccc(NC(=O)c2cc([N+](=O)[O-])ccc2O)cc1	28µM*	9%	-1	?	-63*
CCOC(=O)C1CCN(C(=O)CCS(=O)(=O)c2ccc3c(c2)CC(C)N3C(=O)CC)CC1 (centres undefined)	-1%	0%	0	i	2
O=c1c2ccccc2sn1-c1cccc(Cl)c1	?	7.9µM*	-1	i	-15
O=C(NCC1Cc2cc(F)cc(-c3cnccn3)c2O1)c1cccc(-c2ccccc2F)c1 (centres undefined)	1%	·	·	·	·
CC(C)C(O)(C(=O)NNc1ccccc1)C(C)C	1%	13µM*	-3	4%	-3
Cc1ccc(N(C(=O)c2nsc(Cl)c2Cl)C(C(=O)NC2CCCC2)c2ccc(O)cc2)cc1C (centres undefined)	3%	1%	1	i	-1
CCn1c(SCc2nc3sc(C(=O)O)c(C)c3c(=O)[nH]2)nc2ccccc21	-2%	?	-2	20µM*	-6
O=C(Nc1cccnc1)c1cc2c(s1)-c1ccccc1OC2	0%	2%	-71*	i	-4
N#Cc1ccc(CSc2nnc(NC(=O)c3ccc(=O)[nH]c3)s2)cc1	3%	0%	-2	6%	-5
Cc1cccc(-c2nnn3c2nc(NCc2ccc4c(c2)OCO4)c2ccccc23)c1	1%	1%	·	i	-53*
CC1(C)C(/C=C/C=C/C=C/C=C2\N(CCCCS(=O)(=O)O)c3ccc4ccccc4c3C2(C)C)=[N+](CCCCS(=O)(=O)[O-])c2ccc3ccccc3c21	1%	6.3µM*	0	?	-65*
Cc1ccccc1-c1nn(-c2ccc(F)cc2F)cc1CNCCCN(C)C	-2%	10µM*	2	3%	4
CCc1ccc(NC(=O)C2CCCN(S(=O)(=O)c3cnc[nH]3)C2)cc1 (centres undefined)	0%	-3%	-74*	i	-3
SMILES	PINK1 expr mod	GLS inhibitor	CCT modulator	PGK inhibitor	PI4K2A block
Cc1nc2ccccc2nc1CN1CCOc2ccc(C3(O)CCN(c4ccccc4F)CC3)cc2C1	1%	·	·	·	·
C[C@H](N)C(=O)N[C@@H](C)C(=O)NC1[C@H]2CN(c3nc4c(cc3F)c(=O)c(C(=O)O)cn4-c3ccc(F)cc3F)C[C@@H]12 (some centres undefined)	·	·	·	·	1
C[C@@H]1CN(Cc2ccc3c(c2)CN(Cc2nc(-c4ccccc4)cs2)CCO3)C[C@H](C)O1	0%	·	·	·	·
COc1ccc(-c2ccc(SC)nn2)cc1	-1%	1%	0	?	-72*
CCOC(=O)c1ccc2c(c1)nc(SC/C(O)=C(\C#N)c1nc3ccccc3[nH]1)n2CC	40µM*	9%	-2	-1%	-2
N#C/C(=C\c1ccc(O)c(O)c1)C(=O)c1ccc(O)c(O)c1	1%	4%	-7	1.1µM*	-11
Cc1ccc(NC(=O)NCc2cccn2C)cc1C	4%	7.1µM*	-4	-1%	2
O=C(Nc1ccc(OCC(F)(F)C(F)F)c(C(F)(F)F)c1)c1ccccc1O	16µM*	1%	-4	-5%	-5
O=C1/C(=C/c2ccncc2)SC(=S)N1Nc1ccccc1	8%	8.9µM*	-5	13%	-9
Cc1cc(C)cc(OC(C)C(=O)Nc2nonc2-c2ccc(Br)cc2)c1 (centres undefined)	16µM*	-2%	·	·	-3
COc1ccc(S(=O)(=O)Nc2cc(C)c(O)c(S(=O)(=O)c3ccccc3)c2)cc1	36%[38.3 µM]	53%	-2	i	-10
COc1ccc(C(=O)CSc2ccc(-c3ccccc3)nn2)cc1	1%	7%	-3	-5%	-3
Cc1cccnc1NCc1ccc(O)c2ncccc12	14µM*	5%	-2	-9%	-5
Cc1nc2n(c(=O)c1CCN1CCC(C(=O)c3ccc(F)cc3)CC1)CCS2	·	·	·	·	-5
COc1ccc(C(=O)O/N=C(/C)c2cccs2)cc1	1%	0%	3	?	-92*
COc1ccccc1C1CN(CCNC(=O)c2cnsn2)Cc2ccccc2O1 (centres undefined)	1%	·	·	·	·
CC(C)(CO)NC(=O)c1cnn(-c2nccc(-c3ccc4c(c3)OCO4)n2)c1C1CC1	0%	·	·	·	·
Cn1nccc1C(=O)NCC1CCC2(CCN(Cc3cccc4ncccc34)CC2)O1 (centres undefined)	0%	·	·	·	·
CC(C)c1c(C#N)c(N)nc(SCC(=O)c2cc3ccccc3oc2=O)c1C#N	?	13%	-2	-4%	-15
COc1cc2c(cc1OC)CN(C(=O)[C@H](C)N[C@@H](CCc1ccccc1)C(=O)O)[C@H](C(=O)O)C2	·	·	·	·	-5
CC(C)N(C(=O)[C@H]1C[C@H](CC(=O)NC(C)(C)C)C(=O)N2CCc3c([nH]c4cc(-c5ccco5)ccc34)[C@]12C)C(C)C	?	4%	-41*	-10%	-2

Assay outcomes deposited in PubChem by National Center for Advancing Translational Sciences (NCATS).
